# DRD3 antagonist: qHTS of D3 Dopamine Receptor Antagonist: qHTS; max response, negative = inhibition, %; D(3) dopamine receptor (Homo sapiens), P35462; actives 2.5% (n = 360,000); D3R cells, DiscoveRx beta-arrestin luminescence, antagonist mode; hits give low values; in the data active = max response below about -50%; inconclusive = no clear call, values can overlap the other calls; note: % is set by controls: 0 for no effect and ±100 for the full control effect
# Target sequence (P35462 whole entry, looked up): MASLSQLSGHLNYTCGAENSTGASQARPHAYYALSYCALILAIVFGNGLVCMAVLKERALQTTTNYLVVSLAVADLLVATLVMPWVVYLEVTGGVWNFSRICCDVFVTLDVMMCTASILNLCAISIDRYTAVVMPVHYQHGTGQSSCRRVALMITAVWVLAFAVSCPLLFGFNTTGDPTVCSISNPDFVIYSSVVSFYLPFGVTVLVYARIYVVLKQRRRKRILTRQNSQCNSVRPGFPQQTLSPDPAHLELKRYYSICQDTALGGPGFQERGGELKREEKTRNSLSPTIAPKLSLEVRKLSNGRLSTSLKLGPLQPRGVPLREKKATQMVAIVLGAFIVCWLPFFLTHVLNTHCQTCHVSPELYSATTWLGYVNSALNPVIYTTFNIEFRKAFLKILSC
#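 Cells expressing the human receptor were seeded at 1500 cells/well, incubated overnight at 37 degrees C in 5% CO2, then exposed to library compounds with dopamine controls for 90 minutes at 37 degrees C before luminescent detection.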
# IL-1B inflam inh: qHTS for Inhibitors of Inflammasome Signaling: IL-1-beta AlphaLISA Primary Screen | THP-1 LPS/ATP IL-1B secretion, AlphaLISA, 16 h; hits give low values | activity change, % at 57.5 µM | actives 4.7% (n = 360,000) | AID 743279, 2014; in the data active = activity change below about -50%; inconclusive = mostly about -30% to -49%; note: % is set by controls: 0 for no effect and ±100 for the full control effect
#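 THP-1 cells pretreated 1 hr with compounds (up to 57.5 uM final), then stimulated with LPS (250 ng/mL final) plus ATP (1.25 mM final); secreted IL-1B measured by AlphaLISA after 16 hr, decreased signal indicating inhibition.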
# Integrin act MD: qHTS for Activators of Integrin-Mediated Alleviation for Muscular Dystrophy; alpha7betagal myoblasts, beta-gal FDG fluorescence, 48 h; AID 624291, 2012; actives 0.064% (n = 350,000); Potency, µM (top dose mostly 38.3 µM), without a hit: at the highest dose activation, usual class: activators;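 note: potency is the fitted concentration of half-maximal effect; 100% = response of the positive control SU9516; nearly all actives have a fitted effect of over 60% in size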
#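 alpha7betagal+/- myoblasts (passage 13, 250/well) treated 48 h at 37C with compounds at 1:260 dilution of DMSO stock. Lysed, then beta-galactosidase activity read as FDG fluorescence (ex 480/em 540) after 30 min, with pre-read for autofluorescence.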
# ATXN2 expr inh: Primary qHTS for Inhibitors of ATXN expression. HEK-293 ATXN2-luciferase reporter, luminescence, 24 h. Potency, µM (series often up to 57 µM), without a hit: at the highest dose activity change, negative = inhibition, actives largely listed as inhibitors. actives 0.72% (n = 360,000); note: potency is the fitted concentration of half-maximal effect; % is set by controls: 0 for no effect and ±100 for the full control effect; nearly all actives have a fitted effect of over 55% in size
#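 qHTS (up to 57 uM final) was run with 24 h compound exposure of reporter cells at 37 °C. Each well was multiplexed: SteadyGlo luminescence measured ATXN2-luciferase expression after a fluorogenic Gly-Phe-AFC viability readout (25 uM final).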
# S2 tox: Viability Counterscreen for Primary qHTS for Inhibitors of ATXN expression. S2 cells (HEK-293 line with an ATXN2-luciferase reporter) viability, CellTiter-Fluor protease fluorescence, 24 h. actives 0.49% (n = 400,000). Potency, µM (highest dose often 56.7 µM), hits mostly cytotoxic; note: potency is the fitted concentration of half-maximal effect; nearly all actives have a fitted effect of over 40% in size
# D3 ag: qHTS of D3 Dopamine Receptor Agonist: qHTS | D(3) dopamine receptor (Homo sapiens), P35462 | D3R DiscoveRx beta-arrestin cells, luminescence, 90 min | max activation, % | actives 0.58% (n = 410,000); in the data active = max activation above about 30%; note: 0% is about no effect
#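 Agonist-mode cell screen: cells plated at 1500/well and incubated overnight at 37 °C, then exposed to library compounds for 90 min at 37 °C. Detection reagent was added for 30–60 min at room temperature, and luminescence was read.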
# Starred values were filed as active, the others as inactive; i = inactive; ? = inconclusive; . = not tested or not shown; [ ] = remark or other dose. Only some compounds are listed: those with a hit (about 7% of all), similar ones and a draw of the others. Unless noted, calls come from the whole dose curve; as a rule, active = well fitted curve in the direction sought with a large enough effect; inconclusive = small, poorly fitted or top-dose-only effect, or another doubt; inactive = no such curve, though single readings can be large; an effect the other way counts as inactive or inconclusive.
SMILES,DRD3 antagonist,IL-1B inflam inh,Integrin act MD,ATXN2 expr inh,S2 tox,D3 ag
N#CN(Cc1ccccc1)Cc1ccccc1,6,-64*,-8%,-1%,i,0
Cc1nc2c(-c3ccccc3)cnn2c(N)c1-c1ccccc1,6,-78*,17%,54%,i,3
Cc1c(N=NC2=C(O)CCCC2=O)c(=O)n(-c2ccccc2)n1C,-83*,8,-25%,-11%,i,-28
CC(OC(=O)CC1CCCC1)C(=O)Nc1ccc(Cl)cn1 (stereo not drawn),-54*,-12,9%,-10%,i,-2
Cc1cc(C)n2nc(C(=O)NCc3ccco3)nc2n1,-13,-13,37%,-1%,i,-5
CN(C)CCC1Sc2ccccc2Oc2ccccc21 (stereo not drawn),-64*,-21,-21%,-15%,i,0
C=CCNCC#CCOc1ccc(OC)cc1,-62*,-3,-61%,2%,i,-5
O=Cc1cn(CC(=O)Nc2ccccc2)c2ccccc12,-12,20,3%,.,i,1
CCOC(=O)c1cccc(NC(=O)C2CCCN(c3nnc(C)c4c(C)n(-c5ccccc5)nc34)C2)c1 (stereo not drawn),.,.,.,-16%,?,21
Cc1ccc(-c2csc(NC(=O)/C=C/c3cccs3)n2)cc1C,0,-80*,-5%,-11%,i,-3
CC1CCCN(CCOc2ccc3ccccc3c2Br)C1 (stereo not drawn),-96*,-216*,-77%,.,i,-17
COc1ccc(/C=C2\SC(=S)N(CCCC(=O)N3CCN(C)CC3)C2=O)cc1OC,-2,15,-5%,1%,i,-2
COc1cc(-c2cc(NC=O)c3ncc(-c4ccccc4)n3c2)cc(OC)c1OC,-19,.,.,?,i,0
COc1ccc(CNCc2ccc(F)cc2)c(OC)c1,0,-26,0%,-10%,i,-20
CC(C)CC(c1nnnn1C1CCCC1)N1CCC(C(N)=O)CC1 (stereo not drawn),1,2,14%,-13%,i,-5
COc1ccc(C(=O)N2CCN(C3CCCCC3)CC2)c(OC)c1,-86*,0,8%,0%,?,-2
Cc1cc2nc(C3CCN(Cc4nnnn4Cc4ccccc4)CC3)[nH]c2cc1C,-25,-63*,-16%,?,i,-7
Cc1cc(C)c2nc(SCC(=O)NCC3CCCO3)c(C#N)cc2c1 (stereo not drawn),-13,-51*,-4%,-21%[11.3 µM],i,-5
Cc1nnsc1C(=O)NC(=O)Nc1ccc(F)c(Cl)c1,13,-20,0%,-18%,i,1
CC1(C)S[C@@H]2[C@H](NC(=O)COc3ccccc3)C(=O)N2C1C(=O)OCC1CCCCC1 (stereo partly drawn),-13,13,36%,4%,i,-9
Cn1c(=O)c2c(nc(NC3CCCC3)n2C)n(C)c1=O,3,0,4%,5%,i,3
COC(=O)C1=C(C)N(Cc2ccccc2)C(=NCc2ccc3c(c2)OCO3)N[C@H]1c1ccccc1,3,-57*,-8%,-15%,?,3
C(#CCN1CCC(Cc2ccccc2)CC1)COCCOCc1ccccc1,-2,0,-29%,-13%,i,-4
CCc1sc(Nc2cccc(C)c2)nc1-c1cc2cccc(OC)c2oc1=O,.,.,.,5%,?,23
O=C(c1ccc(CS(=O)Cc2ccc(Cl)cc2)o1)N1CCN(c2ccc(F)cc2)CC1 (stereo not drawn),3,?,-28%,-32%,i,-11
